Molecules are shown by their SMILES. This is part of a sample that, as a whole, favours compounds with a hit. Of some 83,000 tested, about 20% had one in any assay.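 Note: values are percent growth. 100 is the growth of untreated cells, values between 100 and 0 indicate rising inhibition; between -100 and 0 indicates cell death.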 Unmarked numbers belong to inactive results. Calls of active or inactive are those of the source. Rule for the calls: active = growth percent below 10; inactive = the rest.

Among the test systems are K-562 leukemia; MALME-3M melanoma; MDA-MB-231 breast; RXF 393 renal; SF-268 CNS; SF-295 CNS; SF-539 CNS; UACC-257 melanoma; M14 melanoma; HCT-15 colon; HT29 colon; SNB-75 CNS; SNB-19 CNS; U251 CNS; PC-3 prostate; SK-MEL-5 melanoma; UACC-62 melanoma; LOX IMVI melanoma; SK-MEL-28 melanoma; SK-MEL-2 melanoma.
Common to all, as to assay: NCI-60 one-dose screen, 48 h (100 = growth as untreated, 0 = no growth, -100 = all killed)
Common to all, as to details: 10 µM unless noted

Regarding `O=C(CCN1C(=O)/C(=C/c2ccccc2)SC1=S)N1CCOCC1`, the growth with K-562 leukemia was 43.1%; in the experiment on MALME-3M melanoma it was 72.9%; in the experiment with MDA-MB-231 breast, 75.9%; with RXF 393 renal, 77.1%; with SF-268 CNS, 97.7%; in the experiment with SF-295 CNS it was 98.1%. Besides, the growth is 91.8% with SF-539 CNS; 91.4% with UACC-257 melanoma; 76.8% in the experiment with M14 melanoma; 53.7% with HCT-15 colon; 102% in the experiment on HT29 colon; 92.1% in the experiment with SNB-75 CNS. For the same compound, the growth is 101% with SNB-19 CNS; 99.9% with U251 CNS; 111% with PC-3 prostate; 99.5% in the experiment on SK-MEL-5 melanoma; 78.8% with UACC-62 melanoma; 0.309% (active) with LOX IMVI melanoma. Further, the growth in the experiment with SK-MEL-28 melanoma was 85.6%.
Regarding `CCN1C(=S)N(CC)C2C1NN=C1SC(c3ccccc3)=CC(=O)N12` (stereo unspecified), the growth with K-562 leukemia was 57.1%; with MALME-3M melanoma, 105%; in the experiment with MDA-MB-231 breast, 94%; in the experiment on RXF 393 renal it was 89%; in the experiment on SF-268 CNS it was 115%; in the experiment with SF-295 CNS it was 106%. In addition, the growth is 98% in the experiment on SF-539 CNS; 103% in the experiment with UACC-257 melanoma; 106% in the experiment on M14 melanoma; 78.2% with HCT-15 colon; 106% with HT29 colon; 129% in the experiment on SNB-75 CNS. The growth with SNB-19 CNS is 98.5%; in the experiment on U251 CNS it was 103%; in the experiment with PC-3 prostate, 99.2%; in the experiment with SK-MEL-5 melanoma, 99.7%; in the experiment with UACC-62 melanoma, 92.6%; in the experiment on LOX IMVI melanoma, 100%. Moreover, the growth in the experiment with SK-MEL-28 melanoma is 99.5%; in the experiment with SK-MEL-2 melanoma, 98.2%.
Turning to `C[C@@H]1CN(c2ccc3ncc(C#Cc4cncc(C(=O)Nc5ccc(CN6CCN(C)CC6)c(C(F)(F)F)c5)c4)n3n2)C[C@H](C)O1`, the growth is -11.8% (active) in the experiment with K-562 leukemia; -68.9% (active) in the experiment on MALME-3M melanoma; -24.9% (active) with MDA-MB-231 breast; -92.1% (active) in the experiment with RXF 393 renal; -60.3% (active) in the experiment with SF-268 CNS; 0.595% (active) in the experiment on SF-295 CNS. The growth with SF-539 CNS is -96.1% (active); with UACC-257 melanoma, -19.1% (active); in the experiment with M14 melanoma, -76.3% (active); with HCT-15 colon, -17.2% (active); with HT29 colon, -65.8% (active); with SNB-75 CNS, -79.3% (active). Moreover, the growth in the experiment on SNB-19 CNS was -4.76% (active); in the experiment with U251 CNS, -97.9% (active); in the experiment with PC-3 prostate it was 0.777% (active); in the experiment with SK-MEL-5 melanoma it was -94.5% (active); with UACC-62 melanoma, -65.9% (active); with LOX IMVI melanoma it was -87.7% (active). The values for the growth with SK-MEL-28 melanoma and with SK-MEL-2 melanoma were -89.5% (active) and -89.7% (active), respectively.
Take `OC1CCN(CCCOc2c3ccc(Cl)cc3nc3c2oc2ccccc23)CC1`: the growth in the experiment on K-562 leukemia is -7.34% (active); with MALME-3M melanoma it was -81.2% (active); in the experiment with MDA-MB-231 breast, -14.7% (active); with RXF 393 renal it was -74.3% (active); in the experiment with SF-268 CNS, 4.41% (active); with SF-295 CNS, -23.2% (active). In addition, the growth in the experiment on SF-539 CNS was -76.1% (active); with UACC-257 melanoma it was -69.2% (active); in the experiment on M14 melanoma it was -84.2% (active); with HCT-15 colon it was -31.7% (active); in the experiment with HT29 colon, -44.3% (active); with SNB-75 CNS, -19.1% (active). Besides, the growth with SNB-19 CNS is 6.3% (active); in the experiment on U251 CNS, -43.3% (active); in the experiment on PC-3 prostate it was -4.93% (active); in the experiment with SK-MEL-5 melanoma, -97.8% (active); with UACC-62 melanoma it was -69.7% (active); in the experiment with LOX IMVI melanoma, -85.8% (active). The growth in the experiment with SK-MEL-28 melanoma was -78.6% (active); in the experiment on SK-MEL-2 melanoma, -86.3% (active).
As to `Nc1cc(-c2c[nH]c3ccc(Cl)cc23)nc2cc(-c3c[nH]c4ccc(Cl)cc34)nn12`, the growth was 4.93% (active) in the experiment with K-562 leukemia; 90.6% in the experiment on MALME-3M melanoma; 49.3% in the experiment on MDA-MB-231 breast; 75% in the experiment on RXF 393 renal; 54% in the experiment on SF-268 CNS; 33.6% in the experiment on SF-295 CNS. Also, the growth was 65.5% in the experiment on SF-539 CNS; 83.9% in the experiment with UACC-257 melanoma; 48.6% in the experiment with M14 melanoma; 11.1% in the experiment with HCT-15 colon; 0.992% (active) in the experiment on HT29 colon; 71.9% in the experiment with SNB-75 CNS. The growth in the experiment on SNB-19 CNS is 70.5%; in the experiment on U251 CNS, 9.85% (active); in the experiment with PC-3 prostate it was 36.4%; in the experiment on SK-MEL-5 melanoma, 70.9%; with UACC-62 melanoma, 70.4%; with LOX IMVI melanoma, -5.92% (active). In addition, the growth in the experiment with SK-MEL-28 melanoma is 80.8%; in the experiment on SK-MEL-2 melanoma, 71.6%.
For `Nc1cc(-c2c[nH]c3ccc(F)cc23)nc2cc(-c3c[nH]c4ccc(F)cc34)nn12`, the growth in the experiment with K-562 leukemia was 0.113% (active); in the experiment with MALME-3M melanoma, 94.9%; in the experiment on MDA-MB-231 breast, 70.6%; with RXF 393 renal, 128%; with SF-268 CNS it was 91.8%; with SF-295 CNS it was 85.4%. The growth in the experiment on SF-539 CNS is 87.4%; with UACC-257 melanoma, 116%; in the experiment on M14 melanoma it was 79.3%; in the experiment with HCT-15 colon it was 31%; in the experiment on HT29 colon, -60.9% (active); in the experiment on SNB-75 CNS, 79%. Further, the growth is 106% with SNB-19 CNS; 3.43% (active) in the experiment on U251 CNS; 78.8% in the experiment with PC-3 prostate; 92.8% with SK-MEL-5 melanoma; 104% in the experiment on UACC-62 melanoma; -18.8% (active) in the experiment with LOX IMVI melanoma. For the same compound, the growth in the experiment with SK-MEL-28 melanoma is 109%.
For `O=C(NNc1nc2cc(F)ccc2n2c(CN3CC4(COC4)C3)ccc12)c1cnccn1`, the growth was 13.4% in the experiment with K-562 leukemia; 19.5% in the experiment on MALME-3M melanoma; 30.6% in the experiment on MDA-MB-231 breast; 39.2% in the experiment with RXF 393 renal; 22.8% with SF-268 CNS; 14.3% in the experiment on SF-295 CNS. Besides, the growth in the experiment on SF-539 CNS is 3.55% (active); in the experiment with UACC-257 melanoma it was -8.36% (active); in the experiment with M14 melanoma, -26.4% (active); in the experiment with HCT-15 colon, 33.1%; in the experiment with HT29 colon it was 28.6%; with SNB-75 CNS, 63.1%. For the same compound, the growth with SNB-19 CNS was 29.4%; in the experiment on U251 CNS, 11.6%; with PC-3 prostate, 38.9%; in the experiment on SK-MEL-5 melanoma, -20.3% (active); in the experiment on UACC-62 melanoma, 5.57% (active); with LOX IMVI melanoma, 19.1%. For the same compound, the growth with SK-MEL-28 melanoma was 20.6%.
`N=C1CC(=O)NN1C(=O)CSc1nc2sc3c(c2c(=O)n1-c1ccc(Cl)cc1)CCCC3`: the growth with K-562 leukemia is 94.6%; in the experiment with MALME-3M melanoma, 90.5%; in the experiment with MDA-MB-231 breast, 87.7%; in the experiment on RXF 393 renal it was 119%; in the experiment on SF-268 CNS, 99.7%; with SF-295 CNS, 97.6%. The growth in the experiment with SF-539 CNS was 97.3%; with UACC-257 melanoma it was 106%; in the experiment on M14 melanoma, 99.3%; in the experiment with HCT-15 colon, 106%; with HT29 colon, 126%; in the experiment with SNB-75 CNS it was 73.7%. Also, the growth is 92.9% in the experiment on SNB-19 CNS; 101% with U251 CNS; 95.6% in the experiment with PC-3 prostate; 103% with SK-MEL-5 melanoma; 93.9% in the experiment on UACC-62 melanoma; 97.1% in the experiment on LOX IMVI melanoma. The growth in the experiment with SK-MEL-28 melanoma is 108%.

For the origin of these results see PubChem BioAssay (NCI).
